# According to paper PMC12350791:
# How the values were obtained:
# Assay in all cases: cross-linking mass spectrometry
# Details in all cases: DSBSO, in cells or nuclear extract, not told apart
# [1] = biological target: USP39 (UniProt Q53GS9)
# [2] = biological target: SF1 (UniProt Q15637)
# [3] = biological target: SF3A1 (UniProt Q15459)
# [4] = biological target: SF3B3 (UniProt Q15393)
# [5] = biological target: SF3B2 (UniProt Q13435)
# [6] = biological target: SMC4 (UniProt Q9NTJ3)
# [7] = biological target: SNRPD1 (UniProt P62314)
# [8] = biological target: SNRPD3 (UniProt P62318)
# [9] = biological target: SNU13 (UniProt P55769)
# [10] = biological target: SPC25 (UniProt Q9HBM1)
# [11] = biological target: SPG11 (UniProt Q96JI7)
# [12] = biological target: STAT5B (UniProt P51692)
# [13] = biological target: STK24 (UniProt Q9Y6E0)
# [14] = biological target: SYMPK (UniProt Q92797)
# [15] = biological target: THOC1 (UniProt Q96FV9)
# [16] = biological target: THOC3 (UniProt Q96J01)
# [17] = biological target: THOC7 (UniProt Q6I9Y2)
# [18] = biological target: THRAP3 (UniProt Q9Y2W1)
# [19] = biological target: TMED2 (UniProt Q15363)
# [20] = biological target: TMED4 (UniProt Q7Z7H5)
# [21] = biological target: TMED7 (UniProt Q9Y3B3)
# [22] = biological target: TMED9 (UniProt Q9BVK6)
# [23] = biological target: TSNAX (UniProt Q99598)
# [24] = biological target: TXLNG (UniProt Q9NUQ3)
# [25] = biological target: UBE2I (UniProt P63279)
# [26] = biological target: UQCRC2 (UniProt P22695)
# [27] = biological target: UXT (UniProt Q9UBK9)
# [28] = biological target: VIRMA (UniProt Q69YN4)
# Chain of VIRMA (Q69YN4 whole entry): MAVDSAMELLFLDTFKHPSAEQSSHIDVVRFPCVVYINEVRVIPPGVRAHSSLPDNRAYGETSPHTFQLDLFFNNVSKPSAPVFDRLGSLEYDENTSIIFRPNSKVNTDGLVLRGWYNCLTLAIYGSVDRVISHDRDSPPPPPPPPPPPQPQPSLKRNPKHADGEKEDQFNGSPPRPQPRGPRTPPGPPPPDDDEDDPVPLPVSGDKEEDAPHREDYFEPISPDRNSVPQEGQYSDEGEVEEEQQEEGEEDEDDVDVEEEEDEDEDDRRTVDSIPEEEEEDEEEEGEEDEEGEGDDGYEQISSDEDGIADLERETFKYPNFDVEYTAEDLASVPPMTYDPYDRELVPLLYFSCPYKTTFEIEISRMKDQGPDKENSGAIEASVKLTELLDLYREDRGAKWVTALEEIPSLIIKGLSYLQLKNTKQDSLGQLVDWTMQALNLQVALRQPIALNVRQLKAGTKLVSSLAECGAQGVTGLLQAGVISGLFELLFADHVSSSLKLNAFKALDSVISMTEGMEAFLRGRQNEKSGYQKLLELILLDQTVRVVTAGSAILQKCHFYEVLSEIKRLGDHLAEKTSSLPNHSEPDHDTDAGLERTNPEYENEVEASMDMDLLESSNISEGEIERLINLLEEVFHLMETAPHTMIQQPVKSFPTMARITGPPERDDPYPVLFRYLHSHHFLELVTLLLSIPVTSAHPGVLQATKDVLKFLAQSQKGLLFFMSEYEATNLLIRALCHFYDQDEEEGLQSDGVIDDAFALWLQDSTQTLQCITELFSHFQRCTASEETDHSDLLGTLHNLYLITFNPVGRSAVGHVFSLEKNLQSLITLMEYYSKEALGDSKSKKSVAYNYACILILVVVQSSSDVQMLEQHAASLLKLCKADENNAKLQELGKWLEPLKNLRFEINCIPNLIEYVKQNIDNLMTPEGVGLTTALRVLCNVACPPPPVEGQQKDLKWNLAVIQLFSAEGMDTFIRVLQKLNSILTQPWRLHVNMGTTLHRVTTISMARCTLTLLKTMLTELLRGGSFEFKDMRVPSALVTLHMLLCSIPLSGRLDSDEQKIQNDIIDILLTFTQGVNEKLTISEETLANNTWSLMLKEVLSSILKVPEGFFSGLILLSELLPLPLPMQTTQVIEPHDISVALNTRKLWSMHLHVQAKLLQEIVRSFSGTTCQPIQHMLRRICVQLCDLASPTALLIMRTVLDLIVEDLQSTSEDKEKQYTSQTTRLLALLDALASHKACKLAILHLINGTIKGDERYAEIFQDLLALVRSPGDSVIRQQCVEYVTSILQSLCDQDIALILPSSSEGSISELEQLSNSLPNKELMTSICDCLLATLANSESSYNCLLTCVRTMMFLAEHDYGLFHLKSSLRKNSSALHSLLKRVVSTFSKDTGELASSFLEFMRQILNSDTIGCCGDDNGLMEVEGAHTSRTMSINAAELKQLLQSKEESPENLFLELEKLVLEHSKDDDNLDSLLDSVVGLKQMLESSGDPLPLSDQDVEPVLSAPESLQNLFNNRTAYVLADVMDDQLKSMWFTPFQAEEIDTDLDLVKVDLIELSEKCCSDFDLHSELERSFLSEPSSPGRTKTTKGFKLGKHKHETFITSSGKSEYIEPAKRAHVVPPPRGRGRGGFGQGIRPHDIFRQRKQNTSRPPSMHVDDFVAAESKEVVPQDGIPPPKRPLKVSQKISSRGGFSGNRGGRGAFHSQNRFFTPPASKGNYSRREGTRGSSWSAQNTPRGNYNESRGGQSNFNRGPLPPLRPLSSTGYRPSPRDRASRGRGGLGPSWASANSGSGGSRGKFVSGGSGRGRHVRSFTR
# [29] = biological target: VPS35 (UniProt Q96QK1)
# [30] = biological target: YWHAB (UniProt P31946)
# [31] = biological target: YWHAG (UniProt P61981)
# [32] = biological target: YWHAH (UniProt Q04917)
# [33] = biological target: YWHAZ (UniProt P63104)
# [34] = biological target: ZC3H4 (UniProt Q9UPT8)
# Chain of TMED10, P49755 (P49755 whole entry): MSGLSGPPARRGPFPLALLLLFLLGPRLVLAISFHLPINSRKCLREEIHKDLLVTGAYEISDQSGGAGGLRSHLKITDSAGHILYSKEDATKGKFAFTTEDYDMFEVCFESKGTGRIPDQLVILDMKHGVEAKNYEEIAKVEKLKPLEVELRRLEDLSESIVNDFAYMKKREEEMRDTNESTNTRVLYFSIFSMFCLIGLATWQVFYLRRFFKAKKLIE
# Chain of SF3A1 (Q15459 whole entry): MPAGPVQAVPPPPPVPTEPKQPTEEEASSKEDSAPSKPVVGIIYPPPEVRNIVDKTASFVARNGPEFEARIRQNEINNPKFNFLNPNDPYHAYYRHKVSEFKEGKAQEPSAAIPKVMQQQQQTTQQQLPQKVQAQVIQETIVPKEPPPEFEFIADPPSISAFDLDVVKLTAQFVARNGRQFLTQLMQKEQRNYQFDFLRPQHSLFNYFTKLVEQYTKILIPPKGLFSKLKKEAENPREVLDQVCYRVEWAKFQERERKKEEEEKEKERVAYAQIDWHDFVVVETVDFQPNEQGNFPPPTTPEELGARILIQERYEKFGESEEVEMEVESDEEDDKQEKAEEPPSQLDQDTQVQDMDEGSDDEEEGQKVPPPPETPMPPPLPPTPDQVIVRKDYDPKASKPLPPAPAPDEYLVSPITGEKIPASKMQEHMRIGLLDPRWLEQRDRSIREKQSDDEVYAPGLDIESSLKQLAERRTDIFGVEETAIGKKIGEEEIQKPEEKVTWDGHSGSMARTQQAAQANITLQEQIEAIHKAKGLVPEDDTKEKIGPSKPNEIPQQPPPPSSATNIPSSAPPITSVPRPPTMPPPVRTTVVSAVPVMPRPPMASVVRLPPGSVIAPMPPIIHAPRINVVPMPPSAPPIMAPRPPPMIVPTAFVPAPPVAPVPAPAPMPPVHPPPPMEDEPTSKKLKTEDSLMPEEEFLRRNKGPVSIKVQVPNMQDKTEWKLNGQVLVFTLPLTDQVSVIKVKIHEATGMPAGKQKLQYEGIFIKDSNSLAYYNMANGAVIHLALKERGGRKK
# Chain of SF3B3 (Q15393 whole entry): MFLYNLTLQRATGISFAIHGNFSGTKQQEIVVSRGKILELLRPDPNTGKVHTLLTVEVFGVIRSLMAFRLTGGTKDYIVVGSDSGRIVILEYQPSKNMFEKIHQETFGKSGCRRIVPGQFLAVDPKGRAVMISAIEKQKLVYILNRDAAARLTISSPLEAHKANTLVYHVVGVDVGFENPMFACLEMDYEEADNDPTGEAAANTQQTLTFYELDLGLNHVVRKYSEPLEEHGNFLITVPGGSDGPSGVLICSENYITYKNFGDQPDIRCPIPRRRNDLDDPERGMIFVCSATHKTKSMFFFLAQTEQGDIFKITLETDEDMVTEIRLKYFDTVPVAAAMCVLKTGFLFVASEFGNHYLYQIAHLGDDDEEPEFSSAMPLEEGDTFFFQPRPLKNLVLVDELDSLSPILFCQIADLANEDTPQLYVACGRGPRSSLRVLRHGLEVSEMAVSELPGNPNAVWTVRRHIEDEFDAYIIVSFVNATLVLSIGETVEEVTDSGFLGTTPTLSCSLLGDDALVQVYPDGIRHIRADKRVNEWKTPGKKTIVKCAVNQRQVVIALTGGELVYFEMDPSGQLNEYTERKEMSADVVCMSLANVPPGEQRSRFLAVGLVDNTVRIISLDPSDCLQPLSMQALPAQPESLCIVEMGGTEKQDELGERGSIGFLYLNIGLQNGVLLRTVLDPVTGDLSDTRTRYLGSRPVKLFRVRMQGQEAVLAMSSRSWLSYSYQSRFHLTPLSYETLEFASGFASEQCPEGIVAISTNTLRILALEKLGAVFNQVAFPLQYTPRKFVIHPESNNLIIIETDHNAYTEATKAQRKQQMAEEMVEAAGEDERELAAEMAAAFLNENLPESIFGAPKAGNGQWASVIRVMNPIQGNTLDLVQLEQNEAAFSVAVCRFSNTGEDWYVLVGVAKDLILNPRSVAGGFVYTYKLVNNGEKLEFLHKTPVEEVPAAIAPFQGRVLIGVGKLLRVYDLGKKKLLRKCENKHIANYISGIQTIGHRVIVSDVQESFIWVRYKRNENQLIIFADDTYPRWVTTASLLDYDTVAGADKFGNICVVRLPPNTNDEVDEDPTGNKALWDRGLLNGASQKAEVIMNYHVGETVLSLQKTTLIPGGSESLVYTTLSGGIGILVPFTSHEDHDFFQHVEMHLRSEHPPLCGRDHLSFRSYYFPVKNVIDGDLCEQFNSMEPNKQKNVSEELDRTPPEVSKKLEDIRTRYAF
# Chain of SF3B2 (Q13435 whole entry): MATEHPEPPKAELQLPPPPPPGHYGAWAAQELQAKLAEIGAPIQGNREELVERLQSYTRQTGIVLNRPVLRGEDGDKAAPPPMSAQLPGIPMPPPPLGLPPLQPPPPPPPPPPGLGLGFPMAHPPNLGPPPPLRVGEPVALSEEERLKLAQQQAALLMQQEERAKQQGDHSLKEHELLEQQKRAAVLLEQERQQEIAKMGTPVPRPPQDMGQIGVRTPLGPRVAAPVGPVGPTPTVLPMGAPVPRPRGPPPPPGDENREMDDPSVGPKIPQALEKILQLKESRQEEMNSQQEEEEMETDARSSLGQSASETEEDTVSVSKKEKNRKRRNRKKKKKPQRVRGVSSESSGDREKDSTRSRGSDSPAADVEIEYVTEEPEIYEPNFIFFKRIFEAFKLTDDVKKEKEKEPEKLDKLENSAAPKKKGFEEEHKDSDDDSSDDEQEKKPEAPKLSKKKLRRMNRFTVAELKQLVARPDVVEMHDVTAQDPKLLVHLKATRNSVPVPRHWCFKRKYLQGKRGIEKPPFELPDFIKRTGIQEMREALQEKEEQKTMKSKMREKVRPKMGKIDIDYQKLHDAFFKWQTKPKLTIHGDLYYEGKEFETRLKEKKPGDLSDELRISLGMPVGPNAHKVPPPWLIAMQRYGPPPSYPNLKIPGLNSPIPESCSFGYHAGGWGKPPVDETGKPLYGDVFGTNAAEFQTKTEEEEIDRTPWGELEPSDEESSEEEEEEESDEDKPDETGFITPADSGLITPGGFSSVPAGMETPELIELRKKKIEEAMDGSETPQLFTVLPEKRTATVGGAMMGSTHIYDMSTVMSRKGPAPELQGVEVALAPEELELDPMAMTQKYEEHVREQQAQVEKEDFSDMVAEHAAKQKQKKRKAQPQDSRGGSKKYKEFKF
# Chain of SF3B2, Q13435 (Q13435 whole entry): as above
substance,measurement,setting,value
"EFTUD2, Q15029",cross-linked residues,[1],K646 - K308
"IREB2, P48200",cross-linked residues,[2],K530 - K169
"SF3A2, Q15428",cross-linked residues,[3],K190 - K264
"SF3B2, Q13435",cross-linked residues,[3],K275 - K55
same,cross-linked residues,[4],K486 - K965
"SF3A3, Q12874",cross-linked residues,[5],K69 - K280
same,cross-linked residues,[4],K496 - K974
"SF3B1, O75533",cross-linked residues,[5],K1292 - K486
"NCAPH, Q15003",cross-linked residues,[6],K725 - K99
"SNRPB, P14678",cross-linked residues,[7],K54 - K44
"SNRPC, P09234",cross-linked residues,[8],K52 - K78
"PRPF6, O94906",cross-linked residues,[9],K775 - K113
"TBC1D9B, Q66K14",cross-linked residues,[10],K1066 - K90
"RPS16, P62249",cross-linked residues,[11],K60 - K942
"STAT5A, P42229",cross-linked residues,[12],K86 - K86
"PDCD10, Q9BUL8",cross-linked residues,[13],K70 - K347
"CSTF2, P33240",cross-linked residues,[14],K189 - K490
"THOC7, Q6I9Y2",cross-linked residues,[15],K32 - S2
"THOC5, Q13769",cross-linked residues,[16],K223 - K171
same,cross-linked residues,[17],K223 - K159
"NDUFAF2, Q8N183",cross-linked residues,[18],K57 - K668
"TMED10, P49755",cross-linked residues,[19],K145 - K129
same,cross-linked residues,[20],K145 - K152
same,cross-linked residues,[21],K169 - K91
"TMED2, Q15363",cross-linked residues,[20],K129 - K152
same,cross-linked residues,[22],K129 - K160
"TSN, Q15631",cross-linked residues,[23],K219 - K269
"TXLNA, P40222",cross-linked residues,[24],K216 - K191
"RANBP2, P49792",cross-linked residues,[25],K2687 - K49
"COX5B, P10606",cross-linked residues,[26],K57 - K23
"PDRG1, Q9NUG6",cross-linked residues,[27],K36 - K48
"WTAP, Q15007",cross-linked residues,[28],K268 - K399
"ZC3H13, Q5T200",cross-linked residues,[28],K1535 - K576
"VPS26A, O75436",cross-linked residues,[29],K30 - K44
"YWHAQ, P27348",cross-linked residues,[30],K85 - K11
"YWHAB, P31946",cross-linked residues,[31],K87 - K10
"YWHAZ, P63104",cross-linked residues,[32],K9 - K91
"YWHAG, P61981",cross-linked residues,[33],K77 - K9
"YWHAE, P62258",cross-linked residues,[33],K12 - K68
"WDR82, Q6UXN9",cross-linked residues,[34],K181 - K935
